PubChem BioAssay (NCATS)
Inconclusive results are not listed. Activity calls are given as the source filed them. Unless noted, calls follow the shape of the dose curve; as a rule, active = well fitted curve in the direction sought with a large enough effect; inconclusive = small, poorly fitted or top-dose-only effect, or another doubt; inactive = no such curve, though single readings can be large; an effect the other way counts as inactive or inconclusive.

How the values were obtained:
[1] = NCATS anti-infectives library activity on HEK293 viability as a counter-qHTS vs the C. elegans viability qHTS (AID 1745854);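 also: HEK293 cells exposed to compounds for 24 hr before the viability read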; also: potency is read from the fitted curve at half-maximal effect
How it was run: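 Compounds were acoustically plated (several concentrations, 1:5, final up to 41.7 uM), then 1500 HEK293 cells added per well and incubated 24 hr at 37C, 5% CO2. CellTiter-Glo was added and luminescence read after 10 min.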

[2] = target: Catechol O-methyltransferase (Homo sapiens) (UniProt P21964); assay: Confirmatory Screen for Target Class Profiling of Small Molecule Inhibitors of Methyltransferases (AID 1745852; calls by dose curve; also: potency is read from the fitted curve at half-maximal effect; as to activity change, negative = inhibition: % is scaled to controls: 0 for no effect and ±100 for the full control effect); details: MTase-Glo luminescence, SAH detection, recombinant enzyme; measured here: COMT max response; stronger effect = lower value
Chain of Catechol O-methyltransferase (Homo sapiens) (P21964 whole entry, looked up): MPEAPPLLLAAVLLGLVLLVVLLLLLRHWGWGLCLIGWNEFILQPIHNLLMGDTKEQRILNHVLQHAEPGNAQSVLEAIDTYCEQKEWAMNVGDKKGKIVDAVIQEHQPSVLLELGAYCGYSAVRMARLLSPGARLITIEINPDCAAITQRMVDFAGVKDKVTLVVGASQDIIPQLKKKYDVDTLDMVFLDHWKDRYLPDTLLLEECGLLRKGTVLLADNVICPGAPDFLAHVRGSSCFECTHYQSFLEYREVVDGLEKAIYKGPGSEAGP

[3] = target: Guanidinoacetate N-methyltransferase (Homo sapiens) (UniProt Q14353); assay: as above; details: MTase-Glo luminescence, SAH detection, recombinant enzyme; activity change, negative = inhibition: at 57.3 µM (top of the series)
[4] = target: Nicotinamide N-methyltransferase (Homo sapiens) (UniProt P40261); assay: as above; details: MTase-Glo luminescence, SAH detection, recombinant enzyme; measured here: NNMT max response; stronger effect = lower value
Chain of Nicotinamide N-methyltransferase (Homo sapiens) (P40261 whole entry, looked up): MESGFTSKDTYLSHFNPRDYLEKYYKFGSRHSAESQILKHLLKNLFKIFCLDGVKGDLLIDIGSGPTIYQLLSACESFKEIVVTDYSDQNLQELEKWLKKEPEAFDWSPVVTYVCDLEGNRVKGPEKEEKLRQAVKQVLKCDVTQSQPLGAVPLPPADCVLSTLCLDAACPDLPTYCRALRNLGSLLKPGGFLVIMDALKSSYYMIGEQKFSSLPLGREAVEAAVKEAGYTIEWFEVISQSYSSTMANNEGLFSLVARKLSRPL

[5] = target: Phenylethanolamine N-methyltransferase (Homo sapiens) (UniProt P11086); assay: as above; details: MTase-Glo luminescence, SAH detection, recombinant enzyme; measured here: PNMT max response; stronger effect = lower value
Chain of Phenylethanolamine N-methyltransferase (Homo sapiens) (P11086 whole entry, looked up): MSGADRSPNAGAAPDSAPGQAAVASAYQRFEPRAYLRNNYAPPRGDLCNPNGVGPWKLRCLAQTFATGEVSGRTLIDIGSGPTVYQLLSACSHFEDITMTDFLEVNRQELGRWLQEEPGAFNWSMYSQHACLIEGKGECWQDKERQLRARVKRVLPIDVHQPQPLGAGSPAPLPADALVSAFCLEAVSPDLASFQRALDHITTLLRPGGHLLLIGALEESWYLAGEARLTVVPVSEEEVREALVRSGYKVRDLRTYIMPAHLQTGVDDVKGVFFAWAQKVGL

[6] = target: Rap guanine nucleotide exchange factor 3 (Homo sapiens) (UniProt O95398); assay: Confirmatory qHTS for agonist of cAMP-regulated guanine nucleotide exchange factor 3 (EPAC1) (AID 1645881);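 also: EPAC1 catalysed release of BODIPY-GDP from Rap1B seen as fluorescence loss; 100% = effect of cAMP agonist control; nearly all actives have a fitted effect of over 75% in size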
Chain of Rap guanine nucleotide exchange factor 3 (Homo sapiens) (O95398 whole entry, looked up): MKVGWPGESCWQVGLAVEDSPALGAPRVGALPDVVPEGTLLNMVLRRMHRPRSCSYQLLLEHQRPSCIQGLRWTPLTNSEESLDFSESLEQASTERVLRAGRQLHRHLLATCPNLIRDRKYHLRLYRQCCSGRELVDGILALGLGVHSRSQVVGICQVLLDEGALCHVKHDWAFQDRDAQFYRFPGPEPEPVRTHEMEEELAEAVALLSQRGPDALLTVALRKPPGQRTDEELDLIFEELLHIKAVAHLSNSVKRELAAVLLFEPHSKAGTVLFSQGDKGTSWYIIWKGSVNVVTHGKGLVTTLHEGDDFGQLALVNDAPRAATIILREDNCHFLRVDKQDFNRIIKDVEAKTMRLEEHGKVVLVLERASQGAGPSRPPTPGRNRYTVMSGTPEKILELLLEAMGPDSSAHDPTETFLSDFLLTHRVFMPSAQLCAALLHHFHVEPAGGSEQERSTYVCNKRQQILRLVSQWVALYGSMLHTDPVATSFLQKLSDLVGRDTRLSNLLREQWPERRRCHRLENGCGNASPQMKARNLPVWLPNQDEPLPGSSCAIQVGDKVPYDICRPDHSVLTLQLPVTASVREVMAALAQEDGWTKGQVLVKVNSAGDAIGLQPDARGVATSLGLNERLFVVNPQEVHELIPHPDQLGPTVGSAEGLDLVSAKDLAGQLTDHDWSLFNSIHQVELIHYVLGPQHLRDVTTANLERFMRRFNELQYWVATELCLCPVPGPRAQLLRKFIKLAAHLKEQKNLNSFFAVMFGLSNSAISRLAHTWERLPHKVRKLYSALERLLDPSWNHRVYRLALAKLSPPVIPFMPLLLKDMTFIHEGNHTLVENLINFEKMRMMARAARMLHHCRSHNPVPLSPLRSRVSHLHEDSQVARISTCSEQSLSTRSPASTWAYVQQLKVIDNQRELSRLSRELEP

[7] = target: Rap guanine nucleotide exchange factor 4 (Homo sapiens) (UniProt Q8WZA2); assay: Confirmatory qHTS for agonist of cAMP-regulated guanine nucleotide exchange factor 4 (EPAC2) (AID 1645884);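 also: nucleotide exchange releases bodipy-GDP from Rap1 and this lowers its fluorescence; % is scaled to controls: 0 for no effect and ±100 for the full control effect; nearly all actives have a fitted effect of over 65% in size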
Chain of Rap guanine nucleotide exchange factor 4 (Homo sapiens) (Q8WZA2 whole entry, looked up): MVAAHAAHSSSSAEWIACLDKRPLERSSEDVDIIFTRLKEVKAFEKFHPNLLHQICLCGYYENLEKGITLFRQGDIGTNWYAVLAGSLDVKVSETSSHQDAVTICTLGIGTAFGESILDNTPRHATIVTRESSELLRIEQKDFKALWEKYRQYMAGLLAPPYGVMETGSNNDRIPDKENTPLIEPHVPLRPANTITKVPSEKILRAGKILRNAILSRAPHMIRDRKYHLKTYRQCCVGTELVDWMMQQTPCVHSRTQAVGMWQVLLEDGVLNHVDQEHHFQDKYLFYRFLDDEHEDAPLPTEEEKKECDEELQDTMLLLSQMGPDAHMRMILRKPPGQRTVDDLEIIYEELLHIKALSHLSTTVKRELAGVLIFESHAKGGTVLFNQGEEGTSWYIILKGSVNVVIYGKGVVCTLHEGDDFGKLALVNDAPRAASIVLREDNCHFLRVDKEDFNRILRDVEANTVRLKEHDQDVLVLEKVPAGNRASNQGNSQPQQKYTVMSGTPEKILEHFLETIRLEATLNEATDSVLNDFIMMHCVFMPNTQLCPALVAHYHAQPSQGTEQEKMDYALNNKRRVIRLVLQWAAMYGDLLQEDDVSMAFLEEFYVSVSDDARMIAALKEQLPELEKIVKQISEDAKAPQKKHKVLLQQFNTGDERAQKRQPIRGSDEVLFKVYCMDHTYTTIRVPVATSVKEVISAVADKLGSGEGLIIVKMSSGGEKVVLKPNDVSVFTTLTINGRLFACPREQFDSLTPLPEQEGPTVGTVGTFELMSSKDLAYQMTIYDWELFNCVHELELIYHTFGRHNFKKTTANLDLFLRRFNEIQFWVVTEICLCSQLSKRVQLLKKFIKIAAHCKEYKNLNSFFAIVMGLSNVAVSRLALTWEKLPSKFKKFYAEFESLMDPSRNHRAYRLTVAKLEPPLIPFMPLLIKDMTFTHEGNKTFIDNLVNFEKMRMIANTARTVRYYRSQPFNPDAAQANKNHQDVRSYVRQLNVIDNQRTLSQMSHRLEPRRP

[8] = target: Rap guanine nucleotide exchange factor 4 (Homo sapiens) (UniProt Q8WZA2); assay: Confirmatory qHTS for antagonist of cAMP-regulated guanine nucleotide exchange factor 4 (EPAC2) (AID 1645885); also: nearly all actives have a fitted effect of over 25% in size; also: potency is read from the fitted curve at half-maximal effect; as to activity change, negative = inhibition: % is scaled to controls: 0 for no effect and ±100 for the full control effect
[9] = target: Rap guanine nucleotide exchange factor 3 (Homo sapiens) (UniProt O95398); assay: Counterscreen qHTS for antagonist of cAMP-regulated guanine nucleotide exchange factor 3 (EPAC1) (AID 1645888);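 also: fluorescence loss as bound BODIPY-GDP is released from Rap1B; % of control where 0% means no effect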
How it was run: (§1)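 Rap1B–BODIPY-GDP (250 nM) with 50 uM GDP; compounds pin-transferred to 9.74 nM–152 uM final (activator) or from 7.32 nM upwards (inhibitor). Fluorescence Ex/Em 480/540 nm read at 5 and 30 min, then after adding cAMP or buffer, at room temperature.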

[10] = target: Rap guanine nucleotide exchange factor 3 (Homo sapiens) (UniProt O95398); assay: Counterscreen qHTS for agonist of cAMP-regulated guanine nucleotide exchange factor 3 (EPAC1) (AID 1645889); also: % of control where 0% means no effect; nearly all actives have a fitted effect of over 40% in size
How it was run: as §1

O=S(=O)(F)Cc1ccccc1
Potency [1]: inactive

Cc1[nH]nc2ccc(-c3cncc(OC[C@@H](N)Cc4c[nH]c5ccccc45)c3)cc12
activity [2]: -31.1% | Potency [3]: 30.4 µM (active) | activity [4]: -70.5% | activity [5]: -56.5%

CNCCc1c[nH]c2ccc(O)cc12
activity [2]: 2.02% | activity change, negative = inhibition [3]: 1.54% | activity [4]: -11.4% | activity [5]: 0.784%

C[C@@H](N)Cc1cnc[nH]1
activity [2]: -4.66% | activity change, negative = inhibition [3]: -1.84% | activity [4]: -6.87% | activity [5]: -2.06%

CN(C)[C@@H]1C(=O)C(C(N)=O)=C(O)[C@@]2(O)C(=O)C3=C(O)c4c(O)cccc4[C@@](C)(O)[C@H]3[C@H](O)[C@@H]12
outcome [6]: inactive | outcome [7]: inactive | Potency [8]: inactive

Cn1cnc(CCN)c1
activity [2]: 2.37% | activity change, negative = inhibition [3]: 1.75% | activity [4]: -8.03% | activity [5]: 3.1%

CCCCOC(=O)c1ccccc1C(=O)OCc1ccccc1
outcome [6]: inactive | activation [7]: 4.15% [at 17.1 µM] (inactive) | outcome [9]: inactive | outcome [10]: inactive

CCCCCC[C@H]1C(=O)O[C@H](C)[C@H](NC(=O)c2cccc(NC=O)c2O)C(=O)O[C@@H](C)[C@@H]1OC(=O)CC(C)C
Potency [1]: inactive

CCNC(=O)C[C@@H]1N=C(c2ccc(Cl)cc2)c2cc(OC)ccc2-n2c(C)nnc21
Potency [1]: inactive

c1ccc(CCCN2CCN(CCOC(c3ccccc3)c3ccccc3)CC2)cc1
outcome [6]: inactive | outcome [7]: inactive | Potency [8]: inactive | outcome [9]: inactive

O=C1C=CC[C@@H]2[C@H]3CCCN4CCC[C@@H](CN12)[C@@H]34
Potency [1]: inactive

NC1CC1c1ccccc1 (stereo unspecified)
activity [2]: 4.07% | activity change, negative = inhibition [3]: 2.15% | activity [4]: -6.32% | activity [5]: -14.4%

NC1CCc2cc(O)c(O)cc2C1 (stereo unspecified)
activity [2]: 149% | activity change, negative = inhibition [3]: 0.293% | activity [4]: -14.5% | activity [5]: -22.8%

CNCCc1ccc(O)c(O)c1
activity [2]: 109% | activity change, negative = inhibition [3]: 3.55% | activity [4]: -0.877% | activity [5]: 1.2%

CCCN(CCC)[C@@H]1CCc2ccc(O)cc2C1
activity [2]: 3.68% | activity change, negative = inhibition [3]: 1.97% | activity [4]: -6.47% | activity [5]: 6.74%

O=S(=O)(CC1CS1)c1ccc(Oc2ccccc2)cc1 (stereo unspecified)
Potency [1]: inactive

CC(C)NC(C)Cc1ccc(I)cc1 (stereo unspecified)
activity [2]: 0.93% | activity change, negative = inhibition [3]: 2.72% | activity [4]: -9.49% | activity [5]: 2.34%

O=C(Oc1ccc([N+](=O)[O-])cc1)N1CCC(C(O)(c2ccc3c(c2)OCO3)c2ccc3c(c2)OCO3)CC1
Potency [1]: inactive

CC1=C(O)C(=O)C=C2C1=CC=C1[C@@]2(C)CC[C@@]2(C)[C@@H]3C[C@](C)(C(=O)O)CC[C@]3(C)CC[C@]12C
Potency [1]: 7.94 µM (active)

NCCc1c[nH]c2ccccc12
activity [2]: -4.15% | activity change, negative = inhibition [3]: 2.74% | activity [4]: -8.81% | activity [5]: -14.8%

CC1=NN=C(c2ccc(N)cc2)c2cc3c(cc2C1)OCO3
outcome [6]: inactive | outcome [7]: inactive | Potency [8]: inactive

Cc1nc(-c2ccc(-c3ccc(C(=O)N4CCc5cc6c(cc54)C4(CCN(C)CC4)CO6)cc3)c(C)c2)no1
outcome [6]: inactive | Potency [8]: inactive

CCCN(CCC)c1c([N+](=O)[O-])cc(S(N)(=O)=O)cc1[N+](=O)[O-]
outcome [6]: inactive | outcome [7]: inactive | Potency [8]: 89.7 µM (active)
